{
  "source": "PubChem BioAssay AID898",
  "about": "(University of Pittsburgh Molecular Library Screening Center, 2007)",
  "note": "About 220 (0.16%) of roughly 140,000 compounds were called active. Cut-off read from the data, not from the text of the source: active = inhibition above about 50%; inactive = the rest. The list comes from a sample in which actives are over-represented; it also holds similar structures and randomly drawn compounds.",
  "data": [
    {"test_system": "YopH tyrosine phosphatase [Yersinia enterocolitica]", "experiment": "YopH tyrosine phosphatase inhibitors, primary screen, biochemical, fluorescence Ex485/Em525 (AID 898)", "settings": "hits give high values, concentration not given here", "values": [
      {"smiles": "CN(C)CCNC(=O)Cc1ccc([N+](=O)[O-])cc1", "inhibition": "-24.9% (inactive)"},
      {"smiles": "O=C(Nc1ccccc1Cc1ccccc1)c1ccc2c(c1)SC1=NS(=O)(=O)CCN12", "inhibition": "-31.8% (inactive)"},
      {"smiles": "N#C/C(=C(/O)Cc1cccc2ccccc12)c1nc2ccccc2s1", "inhibition": "-11% (inactive)"},
      {"smiles": "CCN1CCC2(CC1)N=C(c1ccc(F)cc1)C(=S)N2C(=O)c1ccc(C)cc1", "inhibition": "77.9% (active)"},
      {"smiles": "CCOC(=O)CN1C(=O)N[C@@H](c2ccc(Br)cc2)C(C(C)=O)=C1C", "inhibition": "-19.8% (inactive)"},
      {"smiles": "CCOC(=O)c1c(C)[nH]c(=S)c(C#N)c1-c1ccccc1", "inhibition": "-37.4% (inactive)"},
      {"smiles": "CCOc1ncccc1C(=O)N(CC)CC(=O)Nc1ccc(NC(C)=O)cc1", "inhibition": "-14.7% (inactive)"},
      {"smiles": "Cc1ccc(-n2c(SCC(=O)Nc3ncc(Cl)cc3Cl)nc3ccccc32)cc1", "inhibition": "8.79% (inactive)"},
      {"smiles": "Brc1ccc(C2CC(c3ccccc3)=Nc3ccccc3N2)cc1", "note": "(stereo not given)", "inhibition": "-11.5% (inactive)"},
      {"smiles": "Cc1ccc2c(CC(=O)NCc3cccs3)coc2c1", "inhibition": "-29.9% (inactive)"},
      {"smiles": "CC(=O)Nc1ccc(S(=O)(=O)N2CCN(c3ccc([N+](=O)[O-])c(NCCN4CCOCC4)c3)CC2)cc1", "inhibition": "-27.6% (inactive)"},
      {"smiles": "COc1ccccc1N1N=C(c2cccs2)CC1c1ccccc1", "note": "(stereo not given)", "inhibition": "-12.8% (inactive)"},
      {"smiles": "CCOC(=O)/C=C/C(=O)OCC(=O)NC(c1ccccc1)c1ccccc1", "inhibition": "-29% (inactive)"},
      {"smiles": "Cc1cc(C(=O)CSc2nc(N)cc(=O)[nH]2)c(C)n1-c1cccc(F)c1", "inhibition": "-16.4% (inactive)"},
      {"smiles": "CCOC(=O)C1=C(c2ccc(OC)cc2)C(=O)c2ccccc2C1=O", "inhibition": "16.7% (inactive)"},
      {"smiles": "COC(=O)c1nc2ccccc2s1", "inhibition": "-16.5% (inactive)"},
      {"smiles": "CCOc1cccc2c1OC1(CCCCC1)N1N=C(c3cccnc3)CC21", "note": "(stereo not given)", "inhibition": "-19.2% (inactive)"},
      {"smiles": "CSc1c(SCc2ccccc2)cnn(Cc2ccccc2)c1=O", "inhibition": "-31.9% (inactive)"},
      {"smiles": "Cc1ccc(C(=O)COC(=O)CCCC(=O)NC2CCCCC2)cc1[N+](=O)[O-]", "inhibition": "-26.3% (inactive)"},
      {"smiles": "CCNC(=S)N1CCC(c2nc3cc(C)c(C)cc3[nH]2)CC1", "inhibition": "-17.7% (inactive)"},
      {"smiles": "CCCN1C(=O)C(Cc2nc3ccccc3c(=O)n2-c2ccccc2)c2cc(C)ccc21", "note": "(stereo not given)", "inhibition": "-10.9% (inactive)"},
      {"smiles": "CCCCNC(=O)CCn1c(=O)c2ccccc2n(Cc2cc(C)ccc2C)c1=O", "inhibition": "-41.6% (inactive)"},
      {"smiles": "CC1(C)C2CC=C(/C=N/NC(=O)c3ccc(Cl)cc3)C1C2", "note": "(stereo not given)", "inhibition": "-29.6% (inactive)"},
      {"smiles": "Cc1ccc(S(=O)(=O)N(CC(=O)Nc2cccc([N+](=O)[O-])c2)Cc2ccc(Cl)cc2)cc1", "inhibition": "-31.4% (inactive)"},
      {"smiles": "COc1ccc(/C=C/C(=O)NC(=S)NN2CCCCC2c2cccnc2)cc1", "note": "(stereo not given)", "inhibition": "-20.6% (inactive)"},
      {"smiles": "CC1=CC(=C(C#N)c2nc3ccccc3s2)C=C(C)N1c1ccc(F)cc1F", "inhibition": "79.4% (active)"},
      {"smiles": "CCN(CC)CCn1c(/N=C/c2cc(Br)ccc2O)nc2ccccc21", "inhibition": "-20.7% (inactive)"},
      {"smiles": "S=C(NCCc1ccccc1)NCC1CCCO1", "note": "(stereo not given)", "inhibition": "-37.5% (inactive)"},
      {"smiles": "O=c1[nH]c(CN2CCN(S(=O)(=O)c3ccc4c(c3)OCCO4)CC2)nc2sc3c(c12)CCCC3", "inhibition": "-8.83% (inactive)"},
      {"smiles": "COc1ccc(CNC(=O)CCCn2nc(C)c([N+](=O)[O-])c2C)cc1", "inhibition": "-22.1% (inactive)"},
      {"smiles": "Cc1ccc(N(Cc2cc3ccccc3[nH]c2=O)C(=O)c2cccs2)cc1", "inhibition": "-10.8% (inactive)"},
      {"smiles": "O=C(COC(=O)c1cc2c(s1)CCCC2)NCc1ccccc1Cl", "inhibition": "-45.2% (inactive)"},
      {"smiles": "Cc1ccc(-c2cc(C(=O)N/N=C/C=C/c3ccccc3)n[nH]2)o1", "inhibition": "-23% (inactive)"},
      {"smiles": "CC(=O)c1c(C)[nH]c(C(=O)OCC(=O)Nc2sc3c(c2C#N)CCCC3)c1C", "inhibition": "-24.9% (inactive)"},
      {"smiles": "COCCCN(C(=S)Nc1c(C)cc(C)cc1C)C(C)c1ccncc1", "note": "(stereo not given)", "inhibition": "-22.6% (inactive)"},
      {"smiles": "CCc1cccc(CC)c1NC(=O)COc1ccccc1C(=O)c1cc(C#N)c(=O)n(C2CCCCC2)c1", "inhibition": "-24.5% (inactive)"},
      {"smiles": "O=C(CN1CCN(c2ccccn2)CC1)N1CCc2ccccc21", "inhibition": "-10% (inactive)"},
      {"smiles": "Cc1ccccc1-n1nc(C)c2c1N=C1C(Cl)=CC(Cl)=CN1C2c1ccc(C(=O)O)cc1", "note": "(stereo not given)", "inhibition": "-22.9% (inactive)"},
      {"smiles": "CC1(c2ccccc2)CC(C)(C)N(C(=O)c2cc([N+](=O)[O-])cc([N+](=O)[O-])c2)c2ccccc21", "note": "(stereo not given)", "inhibition": "-29.6% (inactive)"},
      {"smiles": "O=[N+]([O-])c1ccc(N2CCNCC2)cc1NCc1cccnc1", "inhibition": "-24.3% (inactive)"},
      {"smiles": "O=C(CSc1nnc(SCc2ccc(Cl)cc2)s1)N/N=C/c1ccccc1Cl", "inhibition": "-26.2% (inactive)"},
      {"smiles": "Cc1ccc(S(=O)(=O)N(NC2=NS(=O)(=O)c3ccccc32)C(=O)c2ccccc2)cc1", "inhibition": "-28.4% (inactive)"},
      {"smiles": "CC(=O)NC1C(OCc2ccccc2)OC(COC(C)=O)C(OC(C)=O)C1OC(C)=O", "note": "(stereo not given)", "inhibition": "-23.9% (inactive)"},
      {"smiles": "CC(C)(C)C(=O)NC(NC(=S)Nc1ccc(S(N)(=O)=O)cc1)C(Cl)(Cl)Cl", "note": "(stereo not given)", "inhibition": "-18.5% (inactive)"},
      {"smiles": "Cc1coc2c(O)cc3c(c12)OC1(N2CCCCC2)C(=O)NCCCC31", "note": "(stereo not given)", "inhibition": "73% (active)"},
      {"smiles": "C/C(=N\\NC(=O)CSc1nc2ccccc2c(=O)n1-c1ccccc1C)c1cccs1", "inhibition": "-17% (inactive)"},
      {"smiles": "Nc1nnc(SCC(=O)OCc2ccc(Cl)c(Cl)c2)s1", "inhibition": "-17.1% (inactive)"},
      {"smiles": "CCCN1CNC(=S)N(CCc2ccccc2)C1", "inhibition": "-20.8% (inactive)"},
      {"smiles": "NC1=NC(=O)S/C1=C\\c1ccc(O)cc1", "inhibition": "-36.5% (inactive)"},
      {"smiles": "O=S(=O)(ON(c1ccccc1)S(=O)(=O)c1ccccc1)c1ccccc1", "inhibition": "-36.9% (inactive)"},
      {"smiles": "C/C(=N/NC(=S)Nc1ccccc1)c1ccc2c(c1)OCO2", "inhibition": "-22.5% (inactive)"},
      {"smiles": "COc1cc(C(=S)NC2CCCCC2)ccc1O", "inhibition": "-30.2% (inactive)"},
      {"smiles": "COc1ccc(C(CC(=O)c2ccccc2)S(=O)(=O)c2ccccc2)cc1", "note": "(stereo not given)", "inhibition": "-12.2% (inactive)"},
      {"smiles": "Cc1cc([N+](=O)[O-])ccc1NC(=O)C1CCCO1", "note": "(stereo not given)", "inhibition": "-25.6% (inactive)"},
      {"smiles": "COc1ccc2oc(-c3cccc(NC(=O)CSc4ccc(Cl)cc4)c3)nc2c1", "inhibition": "-28.2% (inactive)"}
    ]}
  ]
}
